About 83,000 compounds went through this panel and 20% of them were active in at least one assay; those are over-represented in the sample as a whole.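 In brief: 96-well plates, 48 h treatment, single concentration, percent growth endpoint.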 Values without a mark were called inactive. Calls of active or inactive are those of the source. The calls were made as follows: active = growth percent below 10; inactive = the rest.
Columns and labels:
Assay in all cases: NCI-60 one-dose screen, 48 h (100 = growth as untreated, 0 = no growth, -100 = all killed)
[1] = system: NCI-H226 lung; details: 10 µM unless noted
[2] = system: NCI-H322M lung; details: 10 µM unless noted
[3] = system: HOP-92 NSCLC; details: 10 µM unless noted
[4] = system: NCI-H522 lung; details: 10 µM unless noted
[5] = system: A549/ATCC NSCLC; details: 10 µM unless noted
[6] = system: HT29 colon; details: 10 µM unless noted
[7] = system: SNB-19 CNS; details: 10 µM unless noted
[8] = system: TK-10 renal; details: 10 µM unless noted
[9] = system: CAKI-1 renal; details: 10 µM unless noted
[10] = system: A498 renal; details: 10 µM unless noted
[11] = system: CCRF-CEM leukemia; details: 10 µM unless noted
[12] = system: OVCAR-4 ovarian; details: 10 µM unless noted
[13] = system: SK-OV-3 ovarian; details: 10 µM unless noted
[14] = system: HS 578T breast; details: 10 µM unless noted
[15] = system: HOP-62 NSCLC; details: 10 µM unless noted
[16] = system: PC-3 prostate; details: 10 µM unless noted
[17] = system: OVCAR-8 ovarian; details: 10 µM unless noted
[18] = system: COLO 205 colon; details: 10 µM
[19] = system: EKVX NSCLC; details: 10 µM unless noted

| SMILES | growth [1] | growth [2] | growth [3] | growth [4] | growth [5] | growth [6] | growth [7] | growth [8] | growth [9] | growth [10] | growth [11] | growth [12] | growth [13] | growth [14] | growth [15] | growth [16] | growth [17] | growth [18] | growth [19] |
| --- | --- | --- | --- | --- | --- | --- | --- | --- | --- | --- | --- | --- | --- | --- | --- | --- | --- | --- | --- |
| COc1cc(N(CCCl)CCCl)ccc1C=Nc1ccccc1C(=O)O | 94.7% | 95.7% | 97.8% | 32.8% | 92.6% | 98.2% | 97.2% | 124% | 98.7% | 66.3% | 97.5% | 104% | 105% | 81.5% | – | – | – | – | – |
| C[As](=O)(O)c1ccc(C(=O)O)cc1 | 99.7% | 115% | – | – | 106% | 108% | 106% | 107% | – | 96.3% | – | 113% | 106% | – | 108% | 97.9% | 101% | – | – |
| NS(=O)(=O)c1nc[nH]c1[N+](=O)[O-] | 99.4% | 110% | 68.1% | 109% | – | 93.1% | – | 99.5% | 97.7% | – | 106% | 105% | 101% | 112% | – | 86.5% | 105% | 113% | 117% |
| Cc1cccc(N(C)c2cccc3c2C(=O)[Se]C3)c1C | 36.6% | 72.8% | – | – | 15.8% | 9.4% (active) | – | – | 70.1% | – | 56.1% | 40.7% | 188% | 58.8% | 18.8% | 66.7% | 20.2% | 27.1% | 19.9% |
| O=c1[nH]c2cc(Cl)ccc2n1C1CCN(CCCC(c2ccc(F)cc2)c2ccc(F)cc2)CC1 | 126% | 78.1% | -37.7% (active) | -56.4% (active) | – | -36.9% (active) | 73.8% | 13.1% | 30% | -90.2% (active) | -39.3% (active) | 56.6% | – | -80.6% (active) | – | 7.82% (active) | -56.7% (active) | – | 61.5% |
| CC12CCC(=O)C=C1C(O)CC1C2CCC2(C)C(O)CCC12 (stereo not given) | 94.7% | 98% | 103% | 106% | 101% | 108% | 101% | 104% | 102% | – | 103% | 104% | 115% | 104% | – | – | 105% | 112% | 107% |
| CNC(=O)Oc1ccccc1 | 102% | 107% | – | – | 94.9% | 118% | 97% | 122% | 113% | 120% | 111% | 88.7% | 108% | – | 116% | 106% | 110% | 104% | – |
| NC(=O)NC(=O)CI | 95.1% | 119% | – | – | 98.6% | 99.1% | 86.3% | 88.6% | – | 97.9% | – | 94.4% | – | 94.3% | 109% | 98.5% | 101% | -62.4% (active) | – |
| Cc1cc([N+](=O)[O-])c(Cl)cc1NS(=O)(=O)c1ccccc1 | 64.7% | 85.4% | – | – | – | 82.1% | 79.1% | 110% | – | 67.2% | – | 71.4% | 96% | 72.5% | 90% | 81.2% | 78.1% | 91.9% | – |
| COc1ccc(-c2ccc(OC)c(OC)c2OC)cc1 | 86.7% | 36% | – | – | 38.2% | -4.61% (active) | 38.9% | – | 15.1% | – | 10.1% | 70.6% | 7.71% (active) | – | 26.9% | 18.3% | 21.7% | -13.5% (active) | 52.4% |
| Cc1cc(N(CCCl)CCCl)ccc1C=Nc1ccc2ccccc2c1 | -49.7% (active) | 103% | – | – | 69.8% | 92% | 84.7% | – | 1.75% (active) | -77.9% (active) | 55.3% | 83.5% | 80.9% | – | 42.7% | 77.2% | 72.7% | 87.4% | – |
